About 3,100 (0.84%) of roughly 370,000 compounds were called active.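 Rule for the calls: active = inhibition above the mean of compounds lying between control limits plus 3 SD, set per campaign (cut at about 8.5% in these data); inactive = the rest.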 Shown is part of a subset that was picked to be rich in actives.
biological target: Disintegrin and metalloproteinase domain-containing protein 17 (Homo sapiens) (UniProt P78536); assay: inhibition of ADAM17 peptide cleavage – biochemical, QFRET, primary screen (AID 720648); settings: recombinant ADAM17, EDANS/DABCYL FRET peptide cleavage; at 6.95 µM; hits give high values;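 note: 0% = DMSO-only wells as the low control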
Sequence (P78536 215-824 limits assumed): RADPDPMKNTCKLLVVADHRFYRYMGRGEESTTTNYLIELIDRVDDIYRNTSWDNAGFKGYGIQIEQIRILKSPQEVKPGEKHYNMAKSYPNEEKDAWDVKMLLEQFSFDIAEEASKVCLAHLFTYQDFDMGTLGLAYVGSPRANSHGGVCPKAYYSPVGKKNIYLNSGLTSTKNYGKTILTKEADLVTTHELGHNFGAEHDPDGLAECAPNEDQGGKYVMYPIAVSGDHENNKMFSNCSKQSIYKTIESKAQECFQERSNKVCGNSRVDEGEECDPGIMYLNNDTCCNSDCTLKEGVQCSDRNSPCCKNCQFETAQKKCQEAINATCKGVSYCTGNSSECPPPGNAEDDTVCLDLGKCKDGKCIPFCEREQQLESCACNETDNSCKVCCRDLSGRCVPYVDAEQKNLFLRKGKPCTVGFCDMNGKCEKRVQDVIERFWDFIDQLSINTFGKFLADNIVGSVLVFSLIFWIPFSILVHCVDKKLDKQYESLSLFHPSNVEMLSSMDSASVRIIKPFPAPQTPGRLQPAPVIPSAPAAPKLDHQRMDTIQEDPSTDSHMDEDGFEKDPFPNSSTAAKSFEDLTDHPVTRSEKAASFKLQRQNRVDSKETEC

inhibition, inactive:
O=[N+]([O-])c1ccc(N2CCN(S(=O)(=O)c3ccc4ccccc4c3)CC2)cc1NCc1ccco1 -3.62%
O=C(CC(=O)N/N=C\c1cccc(Cl)c1Cl)NCc1ccccc1 -1.85%
O=C(CSc1nc2ccc(Nc3nc(N4CCOCC4)nc(N4CCOCC4)n3)cc2s1)NCc1ccco1 -1.45%
Cn1c(=O)c2sccc2n(Cc2ccc(Br)cc2)c1=O 0.1%
CCOC(=O)[C@]12CCCC=C1N(Cc1ccc(OC)cc1)C(=O)[C@@H]2CC(=O)NCc1cccs1 -2.4%
O=C(CN1CCC(NC(=O)NCc2ccccc2)CC1)Nc1ccc2c(c1)OCCO2 -4.62%
O=C1CSC(c2ccc(Cl)cc2)N1 (stereo not given) -1%
O=C(CSc1nnc(COc2ccccc2)n1-c1ccc(Cl)cc1)Nc1ccc2c(c1)OCO2 1.36%
CCOC(=O)C1CCN(C(=O)C(C)(C)NC(=O)Nc2ccc(F)c(F)c2)CC1 0.09%
COC(=O)c1cccc(Cn2ccc3ccc(-c4ccc5ccn(C(=O)C6CCCCC6)c5c4)cc32)c1 -4.69%
C=CC[C@@H](Cc1ccc(F)cc1)C(=O)OC[C@H]1CCCN1C(=O)[C@H](CC=C)CC(=O)N(CCO)Cc1ccccc1 1.4%
CCOC(=O)N1CCN(C(=O)C[C@H]2C[C@@]3(C(=O)OC)C(=C[C@H](C(C)(C)C)O[C@@H]3C)N(Cc3ccc(Cl)cc3Cl)C2=O)CC1 2.67%
Nn1c(SCC(=O)Nc2ccc(S(N)(=O)=O)cc2)nnc1-c1n[nH]c2c1CCC2 -1.11%
O=S(=O)(Nc1ccc(Oc2ncccn2)c(Cl)c1)c1ccc(F)cc1 -3.11%
O=C(OCC(=O)N1CCN(C(=O)c2ccco2)CC1)c1cccc(O)c1 -3.62%
Cc1cc(NC(=O)CSCC(=O)NC(C)c2ccccc2)no1 (stereo not given) -2.03%
N#CCC[C@H]1CC[C@]2(CCCN(Cc3ccc(Cl)cc3)C2)O1 -4.85%
COc1cccc(N(C)C(=O)[C@@H](C)[C@@H](O)c2ccc3ccccc3c2)c1 -0.07%
O=C(NC1CCCCN(Cc2ccc(Cl)cc2)C1=O)c1ccc(Br)cc1 (stereo not given) 5.04%
O=C(CSc1nc2ccccc2o1)N/N=C/c1ccccc1C(=O)O -4.58%
CCOc1ccc(Nc2nc(Cc3nnc(SCC(=O)NC4CCCC4)n3C)cs2)cc1 -1.2%
O=C(COC(=O)c1ccc(NS(=O)(=O)c2cccs2)cc1O)Nc1ccc(F)cc1 8.44%
COc1cccc(NS(=O)(=O)c2ccc(-c3coc(C)n3)cc2)c1 0.72%
CC(=O)Nc1ccc(OC[C@@H](O)CN2CCC(C(O)(c3ccccc3)c3ccccc3)CC2)cc1 2.29%

inhibition, active:
CN(C)S(=O)(=O)c1cccc(NC(=O)COC(=O)C2(c3ccccc3F)CCCC2)c1 14.4%
CC(C)(C)OC(=O)CNC(=O)c1[nH]cnc1C(=O)N[C@@H](Cc1ccccc1)C(=O)OCc1ccccc1 11.2%
O=C(NCc1ccccc1)C1=C[C@@H](c2ccc(C(F)(F)F)cc2)C[C@@H](OCc2ccc(CO)cc2)O1 10.7%
O=C1[C@H]2[C@@H](c3ccc(C(F)(F)F)cc3)N[C@]3(CCCN(Cc4ccc(Br)cc4)C3=O)[C@H]2C(=O)N1Cc1ccccc1 13.7%
COc1ccc(Cl)cc1NC(=O)COC(=O)C(CC(C)C)N1C(=O)C2CC=CCC2C1=O (stereo not given) 18.9%
Cn1nc(C(F)(F)F)c2cc(NC(=O)OCC(C)(C)C)sc21 8.91%
